Measurements: PubChem BioAssay (NCATS)
“And” between values parts separate entries of the source, which are not always exact repeats. Equal entries are not always repeated. Inconclusive results are not listed. The source made the active and inactive calls. Calls follow the shape of the dose curve; as a rule, active = well fitted curve in the direction sought with a large enough effect; inconclusive = small, poorly fitted or top-dose-only effect, or another doubt; inactive = no such curve, though single readings can be large; an effect the other way counts as inactive or inconclusive.

Legend:
[1] = qHTS of pediatric cancer cell lines to identify multiple opportunities for drug repurposing: Primary screen for BT-12 cells (AID 1347101); also: nearly all actives have a fitted effect of over 25% in size
Summary of the method: (§1)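 Cells (500-1,000/well) rested 5 h, then received compounds for 48 h; metabolically active cells were measured by CellTiter-Glo luminescence. Final concentrations spanned up to 46 µM (MIPE, 11-point) or 0.59 nM-46 µM (NPC, 8-point) in primary screens, 11-point in follow-ups.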

[2] = qHTS of pediatric cancer cell lines to identify multiple opportunities for drug repurposing: Primary screen for Rh18 cells (AID 1347102); also: nearly all actives have a fitted effect of over 65% in size
Summary of the method: (§2)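 Cells (500-1,000/well) in growth media were settled 5 h at 37 degrees C, then given compounds for 48 h. Viability was read as CellTiter-Glo luminescence. Primary runs used MIPE at 11 points (0.78 nM-46 µM) and NPC at 8 points (0.59 nM-46 µM); follow-ups used 11 points.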

[3] = qHTS of pediatric cancer cell lines to identify multiple opportunities for drug repurposing: Primary screen for OHS-50 cells (AID 1347103); also: nearly all actives have a fitted effect of over 40% in size; also: potency is read from the fitted curve at half-maximal effect
Summary of the method: as §1

[4] = qHTS of pediatric cancer cell lines to identify multiple opportunities for drug repurposing: Primary screen for RD cells (AID 1347104); also: nearly all actives have a fitted effect of over 55% in size
Summary of the method: (§3)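 500-1,000 cells/well; 5 h pre-incubation 37 °C/5% CO2; compound pinned; 48 h; CellTiter-Glo, 15 min RT; luminescence. MIPE 11-pt from 0.78 nM, NPC 8-pt from 0.59 nM final. Bortezomib 2.3 µM final as positive control.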

[5] = qHTS of pediatric cancer cell lines to identify multiple opportunities for drug repurposing: Primary screen for MG 63 (6-TG R) cells (AID 1347105); also: nearly all actives have a fitted effect of over 50% in size
Summary of the method: as §3

[6] = qHTS of pediatric cancer cell lines to identify multiple opportunities for drug repurposing: Primary screen for control Hh wild type fibroblast cells (AID 1347106);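 also: series mostly up to about 46 µM; a drop in luminescence marks cytotoxicity and a rise apparent proliferation; nearly all actives have a fitted effect of over 55% in size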
Summary of the method: as §2

[7] = qHTS of pediatric cancer cell lines to identify multiple opportunities for drug repurposing: Primary screen for Rh30 cells (AID 1347107); also: series mostly up to about 46 µM; nearly all actives have a fitted effect of over 75% in size
Summary of the method: as §2

[8] = qHTS of pediatric cancer cell lines to identify multiple opportunities for drug repurposing: Confirmatory screen for NB1643 cells (AID 1347109); also: nearly all actives have a fitted effect of over 45% in size; also: potency is read from the fitted curve at half-maximal effect
Summary of the method: as §2

[9] = qHTS of pediatric cancer cell lines to identify multiple opportunities for drug repurposing: Confirmatory screen for A673 cells (AID 1347110);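 also: cells exposed to compound for 48 h before the viability read; nearly all actives have a fitted effect of over 65% in size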
Summary of the method: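 Cells plated at 500-1,000/well were treated five hours later with multi-point dilutions up to 46 µM final. After two days, CellTiter-Glo was added and luminescence read.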

[10] = qHTS of pediatric cancer cell lines to identify multiple opportunities for drug repurposing: Confirmatory screen for BT-12 cells (AID 1347112); also: nearly all actives have a fitted effect of over 55% in size
Summary of the method: as §2

[11] = qHTS of pediatric cancer cell lines to identify multiple opportunities for drug repurposing: Confirmatory screen for LAN-5 cells (AID 1347113); also: nearly all actives have a fitted effect of over 65% in size
Summary of the method: as §2

[12] = qHTS of pediatric cancer cell lines to identify multiple opportunities for drug repurposing: Confirmatory screen for NB-EBc1 cells (AID 1347115);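 also: cells exposed to compound for 48 h before the viability read; nearly all actives have a fitted effect of over 45% in size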; also: potency is read from the fitted curve at half-maximal effect
Summary of the method: as §2

[13] = qHTS of pediatric cancer cell lines to identify multiple opportunities for drug repurposing: Confirmatory screen for BT-37 cells (AID 1347117); also: nearly all actives have a fitted effect of over 55% in size
Summary of the method: as §2

[14] = qHTS of pediatric cancer cell lines to identify multiple opportunities for drug repurposing: Confirmatory screen for MG 63 (6-TG R) cells (AID 1347119); also: nearly all actives have a fitted effect of over 55% in size
Summary of the method: as §2

[15] = qHTS of pediatric cancer cell lines to identify multiple opportunities for drug repurposing: Confirmatory screen for control Hh wild type fibroblast cells (AID 1347121); also: nearly all actives have a fitted effect of over 70% in size
Summary of the method: as §2

[16] = qHTS of pediatric cancer cell lines to identify multiple opportunities for drug repurposing: Primary screen for Rh41 cells (AID 1347108);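 also: series mostly up to about 46 µM; luminescence drop marks cytotoxic hits; nearly all actives have a fitted effect of over 70% in size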
Summary of the method: as §3

[17] = qHTS of pediatric cancer cell lines to identify multiple opportunities for drug repurposing: Confirmatory screen for SK-N-MC cells (AID 1347111);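 also: cells exposed to compound for 48 h before the readout; nearly all actives have a fitted effect of over 70% in size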; also: potency is read from the fitted curve at half-maximal effect
Summary of the method: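 Metabolically active cells were quantified by ATP-dependent luminescence (CellTiter-Glo, 15 min at room temperature) following 48 h treatment. Cells had been plated at 500-1,000 per well and settled for 5 h beforehand.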

[18] = qHTS of pediatric cancer cell lines to identify multiple opportunities for drug repurposing: Confirmatory screen for SJ-GBM2 cells (AID 1347116); also: nearly all actives have a fitted effect of over 60% in size
Summary of the method: (§4)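 Viability measured as metabolically active cells via CellTiter-Glo luminescence following 48 hours of compound exposure, 11-point dilutions in confirmatory testing. 500-1,000 cells/well plated 5 hours before dosing; controls were DMSO and 2.3 µM bortezomib.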

[19] = qHTS of pediatric cancer cell lines to identify multiple opportunities for drug repurposing: Confirmatory screen for TC32 cells (AID 1347118);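 also: cells exposed to compound for 48 h before the read; nearly all actives have a fitted effect of over 65% in size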; also: potency is read from the fitted curve at half-maximal effect
Summary of the method: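 Luminescent CellTiter-Glo read-out of metabolically active TC32 cells after 48 h compound exposure. Primary: MIPE 11-point, 0.78 nM–46 µM; NPC 8-point, 0.59 nM–46 µM. Confirmatory: 11-point dilutions.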

[20] = qHTS of pediatric cancer cell lines to identify multiple opportunities for drug repurposing: Confirmatory screen for DAOY cells (AID 1347114); also: nearly all actives have a fitted effect of over 65% in size
Summary of the method: as §4

Measured: Potency

COC[C@@H](NC(C)=O)C(=O)NCc1ccccc1
inactive: [1] | [2] | [3] | [4] | [5] | [6] | [7] | [8] | [9] | [10] | [11] | [12] | [13] | [14] | [15]

C[C@]12CC[C@H]3[C@@H](CCC4=CC(=O)CC[C@@H]43)[C@@H]1CC[C@@H]2OC(=O)CCc1ccccc1
inactive: [1] | [2] | [3] | [4] | [5] | [6] | [7] | [16]

C#CCOC(C(=O)OCCN(C)C)(c1ccccc1)c1ccccc1
inactive: [1] | [2] | [3] | [4] | [5] | [6] | [7]

Cn1c(CCCC(=O)O)nc2cc(N(CCCl)CCCl)ccc21
inactive: [1] | [2] | [5] | [6] | [7] | [16] | [10] | [11] | [18] | [15]
active: [3] 24.6 µM and 24.3 µM | [8] 16.5 µM | [17] 3.69 µM | [12] 13.1 µM | [19] 4.65 µM

O=P1(NCCCl)OCCCN1CCCl (stereo unspecified)
inactive: [1] | [2] | [3] | [4] | [5] | [6] | [7] | [8] | [9] | [17] | [10] | [11] | [20] | [12] | [18] | [13] | [19] | [14] | [15]

Nc1ccncc1
inactive: [1] | [2] | [3] | [5] | [6] | [7]

CCC1(C2=NCCN2)Cc2ccccc2O1 (stereo unspecified)
inactive: [1] | [2] | [3] | [4] | [5] | [6] | [7]

CN(C)CCc1ccc(O)cc1
inactive: [1] | [2] | [3] | [5] | [6] | [7] | [16]

CC[N+]1(C)CCCC(OC(=O)C(O)(c2ccccc2)c2ccccc2)C1 (stereo unspecified)
inactive: [1] | [2] | [3] | [4] | [5] | [6] | [7]

CC[N+](CC)(CC)CC
inactive: [1] | [2] | [3] | [4] | [5] | [6] | [7] | [16]

Cc1ccc2c(c1)C1CN(C)CCC1N2 (stereo unspecified)
inactive: [1] | [2] | [3] | [5] | [6] | [7] | [16]

CC(C)NCC(O)c1ccccc1Cl (stereo unspecified)
inactive: [1] | [2] | [3] | [4] | [5] | [6] | [7] | [16]

CCN(CC)CCOC(=O)C(O)(c1ccccc1)c1ccccc1
inactive: [1] | [2] | [3] | [5] | [6] | [7] | [16]

C=C1CC[C@@]2(O)[C@H]3Cc4ccc(O)c5c4[C@@]2(CCN3CC2CC2)[C@H]1O5
inactive: [1] | [2] | [3] | [4] | [5] | [6] | [7] | [16]

O=C1NCN(c2ccccc2)C12CCN(CC1COc3ccccc3O1)CC2 (stereo unspecified)
inactive: [1] | [2] | [3] | [5] | [6] | [7]

Oc1ccccc1-c1ccccc1
inactive: [1] | [2] | [3] | [5] | [6] | [7] | [16]

C=CCN1CC[C@]23c4c5ccc(O)c4O[C@H]2C(=O)CC[C@@]3(O)[C@H]1C5
inactive: [1] | [2] | [3] | [5] | [6] | [7] | [16]

CC[C@@H](CO)NC(=O)[C@@H]1C=C2c3cccc4[nH]cc(c34)C[C@H]2N(C)C1
inactive: [1] | [2] | [3] | [4] | [5] | [6] | [7]

O=C(NC(O)C(Cl)(Cl)Cl)NC(O)C(Cl)(Cl)Cl (stereo unspecified)
inactive: [1] | [2] | [3] | [4] | [5] | [6] | [7]

CC(CCc1ccccc1)NC(C)C(O)c1ccc(O)cc1 (stereo unspecified)
inactive: [1] | [2] | [5] | [6] | [7]

CCCN1CCC[C@@H]2Cc3nc(N)ncc3C[C@H]21
inactive: [1] | [2] | [3] | [5] | [6] | [7]

NCC(O)c1ccc(O)cc1 (stereo unspecified)
inactive: [1] | [2] | [3] | [4] | [5] | [6] | [7]
